Five compounds from PubChem BioAssay can be followed below.

Each structure is given as a SMILES string. Activity calls are given as the source filed them.

Assay [1] relates to PRMT1 (protein arginine N-methyltransferase 1). Kind of assay: PRMT1 binders on small-molecule microarrays, primary screen, biochemical, small-molecule microarray, 635 nm fluorescence (AID 1088).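 Also: binding of Prmt1 protein to compounds spotted on small-molecule microarray slides.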 The conditions noted are these: small-molecule microarray binding, higher = more signal.
The nature of assay [2]: yeast growth modulation, basal conditions, primary screen, YJM789 clinical isolate, OD600, 24 h (AID 1089).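 Also: growth of clinical yeast isolate S. cerevisiae YJM 789 seeded 1000 cells per well; test concentration not given here.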 The note with it: S. cerevisiae YJM789 growth, higher = more signal, called active from +8 up or from −8 down.
Assay [3] can be described thus: fission yeast growth modulation, primary screen, strain 972, OD600, 24 h, no modulator (AID 1090).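 Also: basal condition with compound alone and no growth modifier present; test concentration not given here.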 The note with it: S. pombe 972 growth, higher = more signal, called active from +8 up or from −8 down.
A short description of assay [4]: S. cerevisiae growth modulation with rapamycin, primary screen, strain BY4716, OD600, 96 h (AID 1091). Also: test concentration not given here. The note with it: higher = more signal, called active from +8 up or from −8 down.
Assay [5] concerns the target Torsin-1A-interacting protein 2 (Homo sapiens) (UniProt Q8NFQ8). Description: LULL1 binders on small-molecule microarray, primary screen, cell lysate, human LULL1 lysate, 635/667 nm fluorescence (AID 1092).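 Also: probe is lysate of COS7 cells overexpressing human LULL1; score merges per-feature 667 nm fluorescence with signal-to-noise.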 The note with it: hLULL1 lysate binding, 635 nm fluorescence, higher = more signal.
Assay [6] in a line: E. coli growth modulation, two-sided OD650, primary screen, E. coli filamentation project, strain DRC41, 24 h (AID 1093).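 Also: MC1000 strain lacking acrAB efflux and sulA so SOS filamentation is blocked; test concentration not given here.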 The note with it: OD650, 24 h, higher = more signal, called active from +8 up or from −8 down.
Assay [7] is described as follows: small-molecule microarray binders of probe aLefty2, primary screen, biochemical, biotinylated probe, 635/667 nm fluorescence (AID 1094).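 Also: score merges spot fluorescence near 667 nm with spot signal-to-noise ratio.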 The conditions noted are these: higher = more signal.
In assay [8] the test system is Noggin (protein binding on small-molecule microarray). Kind of assay: Noggin binders on small-molecule microarray, primary screen, biochemical, 635/667 nm fluorescence (AID 1095).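 Also: score merges 667 nm feature fluorescence with signal to noise over triplicate slides.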 The conditions noted are these: 635 nm fluorescence, higher = more signal.
For assay [9], the target named is Neurogenic locus notch homolog protein 3 (Homo sapiens) (UniProt Q9UM47). Kind of assay: NOTCH3 binders on small-molecule microarray, primary screen, biochemical, 635/667 nm fluorescence (AID 1096). The conditions noted are these: NOTCH3 binding, 635 nm fluorescence, higher = more signal.
Assay [10] can be described thus: small-molecule microarray binders of probe aEGFR, primary screen, biochemical, biotinylated probe, 635/667 nm fluorescence (AID 1097).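 Also: probe is a biotinylated anti-EGFR antibody binding compounds printed on slides; score combines fluorescence near 667 nm and signal to noise of each spot.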 The note with it: higher = more signal.
Assay [11] relates to Plasmodium falciparum Sir2 (PF13_0152, Sir2A). Description: pfSir2 binders on small-molecule microarrays, primary screen, biochemical, small-molecule microarray, 635 nm fluorescence (AID 1098).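 Also: score merges spot fluorescence intensity with its signal-to-noise ratio.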 The note with it: small-molecule microarray binding, fluorescence 635 nm; higher = more signal.
Assay [12] is described as follows: small-molecule microarray binders of probe aDKK1, primary screen, biochemical, biotinylated probe, 635/667 nm fluorescence (AID 1099).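 Also: score merges 667nm spot fluorescence with signal to noise across triplicate slides; reference of the scale not given here.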 The note with it: higher = more signal.
Assay [13] can be described thus: small-molecule microarray binders of probe aCHRDL2, primary screen, biochemical, biotinylated probe, 635/667 nm fluorescence (AID 1100). The conditions noted are these: higher = more signal.
Assay [14] can be described thus: splicing luciferase reporter signal modulators, primary screen, spliceosome inhibition project, cell-based, HEK293, splice +/- reporter (AID 1101).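 Also: HEK293 cells carrying a splicing-competent luciferase reporter gene; test concentration not given here.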 The note with it: luminescence, 24 h, higher = more signal, called active from +8 up or from −8 down.
For assay [15], the target named is Fibroblast growth factor 10 (Homo sapiens) (UniProt O15520). Kind of assay: FGF10 binders on small-molecule microarrays, primary screen, biochemical, small-molecule microarray, 635 nm fluorescence (AID 1102). The conditions noted are these: FGF10 binding, fluorescence 635 nm, higher = more signal.
In assay [16] the test system is glycogen synthase kinase-3 (GSK3A per assay name; protocol says GSK3B). Description: GSK3 binders on small-molecule microarrays, primary screen, biochemical, small-molecule microarray, 635 nm fluorescence, GSK3A (AID 1103). Also: the record names both GSK3A and GSK3B. The conditions noted are these: small-molecule microarray binding, fluorescence 635 nm; higher = more signal.
The target in assay [17] is Epidermal growth factor receptor (Homo sapiens) (UniProt P00533). Kind of assay: EGFR binders on small-molecule microarrays, primary screen, biochemical, small-molecule microarray, 635 nm fluorescence (AID 1104).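 Also: score merges 667 nm emission intensity with spot signal to noise over triplicate slides.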 The note with it: EGFR binding, higher = more signal.
Assay [18] concerns the target Follistatin-related protein 3 (Homo sapiens) (UniProt O95633). Kind of assay: FSTL3 binders on small-molecule microarrays, primary screen, biochemical, small-molecule microarray, 635 nm fluorescence (AID 1105).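 Also: score merges emission near 667 nm and signal to noise per printed spot across three slides.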 The note with it: FSTL3 binding, higher = more signal.
For assay [19], the target named is Dickkopf-related protein 1 (Homo sapiens) (UniProt O94907). Kind of assay: DKK1 binders on small-molecule microarrays, primary screen, biochemical, small-molecule microarray, 635 nm fluorescence scan (AID 1106).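 Also: score merges emission near 667 nm with signal to noise over three replicate slides.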 The note with it: DKK1 binding, higher = more signal.
Assay [20] concerns Inhibin beta A chain (activin A). Kind of assay: INHBA (activin A) binders on microarrays, primary screen, biochemical, small-molecule microarray, 635 nm fluorescence scan (AID 1107).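 Also: mouse activin A protein probed at 4.33 µg/mL on printed slides; score merges bound-protein fluorescence near 667 nm with spot signal-to-noise.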 The note with it: small-molecule microarray binding, higher = more signal.

Sequence of Fibroblast growth factor 10 (Homo sapiens) (O15520 whole entry, looked up): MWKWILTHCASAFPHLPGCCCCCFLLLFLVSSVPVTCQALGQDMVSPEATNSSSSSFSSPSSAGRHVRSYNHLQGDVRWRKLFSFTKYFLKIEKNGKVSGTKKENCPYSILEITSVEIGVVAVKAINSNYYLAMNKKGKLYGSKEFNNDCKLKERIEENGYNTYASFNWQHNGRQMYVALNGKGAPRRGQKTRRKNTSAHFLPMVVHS
Sequence of Torsin-1A-interacting protein 2 (Homo sapiens) (Q8NFQ8 whole entry, looked up): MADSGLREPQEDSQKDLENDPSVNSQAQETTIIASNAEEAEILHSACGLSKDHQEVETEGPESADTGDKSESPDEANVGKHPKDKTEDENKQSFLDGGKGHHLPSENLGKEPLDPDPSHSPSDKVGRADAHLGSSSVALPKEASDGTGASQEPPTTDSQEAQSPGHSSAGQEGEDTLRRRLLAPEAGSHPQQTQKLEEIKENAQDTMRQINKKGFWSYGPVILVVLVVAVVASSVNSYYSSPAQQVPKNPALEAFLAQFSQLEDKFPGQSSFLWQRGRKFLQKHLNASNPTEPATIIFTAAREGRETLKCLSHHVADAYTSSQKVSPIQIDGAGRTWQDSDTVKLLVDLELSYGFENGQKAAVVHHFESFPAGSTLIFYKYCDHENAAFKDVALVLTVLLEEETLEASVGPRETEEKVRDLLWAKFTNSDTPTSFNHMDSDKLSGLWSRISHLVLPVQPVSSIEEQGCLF
Sequence of Neurogenic locus notch homolog protein 3 (Homo sapiens) (Q9UM47 whole entry, looked up): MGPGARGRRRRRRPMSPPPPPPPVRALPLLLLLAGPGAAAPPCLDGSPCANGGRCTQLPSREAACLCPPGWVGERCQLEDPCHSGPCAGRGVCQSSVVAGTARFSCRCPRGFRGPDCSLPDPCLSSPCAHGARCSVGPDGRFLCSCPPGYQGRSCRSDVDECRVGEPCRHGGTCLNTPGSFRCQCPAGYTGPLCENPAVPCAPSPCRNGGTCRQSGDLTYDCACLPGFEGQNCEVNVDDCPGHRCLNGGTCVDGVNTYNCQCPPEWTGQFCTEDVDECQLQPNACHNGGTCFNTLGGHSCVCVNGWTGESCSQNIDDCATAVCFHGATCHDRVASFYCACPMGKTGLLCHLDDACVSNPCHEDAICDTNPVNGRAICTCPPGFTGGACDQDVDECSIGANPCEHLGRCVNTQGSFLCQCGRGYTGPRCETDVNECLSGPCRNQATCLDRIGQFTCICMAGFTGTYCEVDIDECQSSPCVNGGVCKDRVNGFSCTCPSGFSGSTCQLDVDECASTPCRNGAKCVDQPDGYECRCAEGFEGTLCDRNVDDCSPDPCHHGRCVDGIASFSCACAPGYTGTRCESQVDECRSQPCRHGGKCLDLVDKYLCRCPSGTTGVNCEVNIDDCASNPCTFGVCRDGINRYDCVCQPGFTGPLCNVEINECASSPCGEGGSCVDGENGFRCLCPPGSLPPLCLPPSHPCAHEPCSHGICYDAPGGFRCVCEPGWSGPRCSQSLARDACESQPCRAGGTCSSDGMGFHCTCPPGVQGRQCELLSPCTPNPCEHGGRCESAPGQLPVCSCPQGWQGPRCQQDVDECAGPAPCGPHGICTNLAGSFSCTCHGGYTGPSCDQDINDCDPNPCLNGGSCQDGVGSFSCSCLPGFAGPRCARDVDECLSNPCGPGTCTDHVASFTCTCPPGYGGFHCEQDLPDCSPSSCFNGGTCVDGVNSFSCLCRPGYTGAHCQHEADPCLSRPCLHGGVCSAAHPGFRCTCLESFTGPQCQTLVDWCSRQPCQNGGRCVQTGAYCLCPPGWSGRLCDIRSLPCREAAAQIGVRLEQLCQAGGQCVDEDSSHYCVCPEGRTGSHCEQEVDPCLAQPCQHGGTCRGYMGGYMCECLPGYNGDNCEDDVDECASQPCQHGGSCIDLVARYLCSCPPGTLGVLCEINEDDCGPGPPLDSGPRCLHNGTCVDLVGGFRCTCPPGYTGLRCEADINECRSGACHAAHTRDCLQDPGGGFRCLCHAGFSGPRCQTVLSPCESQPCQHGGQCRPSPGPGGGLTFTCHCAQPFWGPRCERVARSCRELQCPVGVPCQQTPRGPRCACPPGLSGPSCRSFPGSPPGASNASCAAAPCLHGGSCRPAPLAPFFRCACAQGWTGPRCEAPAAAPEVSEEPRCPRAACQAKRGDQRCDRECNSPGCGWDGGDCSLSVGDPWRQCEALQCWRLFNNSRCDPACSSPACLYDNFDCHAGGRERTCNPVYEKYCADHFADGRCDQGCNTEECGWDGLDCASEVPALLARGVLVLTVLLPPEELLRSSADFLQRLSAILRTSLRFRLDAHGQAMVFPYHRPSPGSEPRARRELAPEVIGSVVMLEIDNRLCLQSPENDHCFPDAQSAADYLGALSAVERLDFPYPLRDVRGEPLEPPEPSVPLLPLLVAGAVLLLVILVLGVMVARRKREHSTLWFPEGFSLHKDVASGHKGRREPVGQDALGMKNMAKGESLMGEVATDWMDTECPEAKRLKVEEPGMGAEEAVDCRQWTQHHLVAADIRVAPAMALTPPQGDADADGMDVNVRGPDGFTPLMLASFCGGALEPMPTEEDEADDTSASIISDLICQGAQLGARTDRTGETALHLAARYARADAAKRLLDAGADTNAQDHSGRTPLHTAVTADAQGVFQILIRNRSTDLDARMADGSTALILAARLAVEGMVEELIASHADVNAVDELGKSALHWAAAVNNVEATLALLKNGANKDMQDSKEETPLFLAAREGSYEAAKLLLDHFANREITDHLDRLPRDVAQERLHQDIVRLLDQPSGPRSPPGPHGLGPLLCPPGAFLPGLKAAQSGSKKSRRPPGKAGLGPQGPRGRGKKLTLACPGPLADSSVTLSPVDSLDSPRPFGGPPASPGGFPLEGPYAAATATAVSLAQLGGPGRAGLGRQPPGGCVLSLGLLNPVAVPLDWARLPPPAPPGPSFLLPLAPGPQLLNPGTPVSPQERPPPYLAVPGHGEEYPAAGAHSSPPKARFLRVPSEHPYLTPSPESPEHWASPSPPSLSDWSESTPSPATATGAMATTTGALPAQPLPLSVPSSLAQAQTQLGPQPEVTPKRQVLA
Sequence of Dickkopf-related protein 1 (Homo sapiens) (O94907 whole entry, looked up): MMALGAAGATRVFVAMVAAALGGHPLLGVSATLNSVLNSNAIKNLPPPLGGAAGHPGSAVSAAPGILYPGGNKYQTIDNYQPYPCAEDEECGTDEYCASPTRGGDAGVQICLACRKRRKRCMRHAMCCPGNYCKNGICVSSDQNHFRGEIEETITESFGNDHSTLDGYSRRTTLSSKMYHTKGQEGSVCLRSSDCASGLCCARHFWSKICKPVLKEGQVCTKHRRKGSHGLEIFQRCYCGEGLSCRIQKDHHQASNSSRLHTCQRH
Sequence of Follistatin-related protein 3 (Homo sapiens) (O95633 whole entry, looked up): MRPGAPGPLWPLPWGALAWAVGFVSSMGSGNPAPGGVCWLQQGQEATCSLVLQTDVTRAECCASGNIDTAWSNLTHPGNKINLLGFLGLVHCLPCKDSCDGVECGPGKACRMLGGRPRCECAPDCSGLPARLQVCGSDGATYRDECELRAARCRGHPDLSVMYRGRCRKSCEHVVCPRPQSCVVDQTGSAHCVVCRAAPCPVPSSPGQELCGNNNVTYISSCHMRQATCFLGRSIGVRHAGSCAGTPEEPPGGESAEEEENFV
Sequence of Epidermal growth factor receptor (Homo sapiens) (P00533 whole entry, looked up): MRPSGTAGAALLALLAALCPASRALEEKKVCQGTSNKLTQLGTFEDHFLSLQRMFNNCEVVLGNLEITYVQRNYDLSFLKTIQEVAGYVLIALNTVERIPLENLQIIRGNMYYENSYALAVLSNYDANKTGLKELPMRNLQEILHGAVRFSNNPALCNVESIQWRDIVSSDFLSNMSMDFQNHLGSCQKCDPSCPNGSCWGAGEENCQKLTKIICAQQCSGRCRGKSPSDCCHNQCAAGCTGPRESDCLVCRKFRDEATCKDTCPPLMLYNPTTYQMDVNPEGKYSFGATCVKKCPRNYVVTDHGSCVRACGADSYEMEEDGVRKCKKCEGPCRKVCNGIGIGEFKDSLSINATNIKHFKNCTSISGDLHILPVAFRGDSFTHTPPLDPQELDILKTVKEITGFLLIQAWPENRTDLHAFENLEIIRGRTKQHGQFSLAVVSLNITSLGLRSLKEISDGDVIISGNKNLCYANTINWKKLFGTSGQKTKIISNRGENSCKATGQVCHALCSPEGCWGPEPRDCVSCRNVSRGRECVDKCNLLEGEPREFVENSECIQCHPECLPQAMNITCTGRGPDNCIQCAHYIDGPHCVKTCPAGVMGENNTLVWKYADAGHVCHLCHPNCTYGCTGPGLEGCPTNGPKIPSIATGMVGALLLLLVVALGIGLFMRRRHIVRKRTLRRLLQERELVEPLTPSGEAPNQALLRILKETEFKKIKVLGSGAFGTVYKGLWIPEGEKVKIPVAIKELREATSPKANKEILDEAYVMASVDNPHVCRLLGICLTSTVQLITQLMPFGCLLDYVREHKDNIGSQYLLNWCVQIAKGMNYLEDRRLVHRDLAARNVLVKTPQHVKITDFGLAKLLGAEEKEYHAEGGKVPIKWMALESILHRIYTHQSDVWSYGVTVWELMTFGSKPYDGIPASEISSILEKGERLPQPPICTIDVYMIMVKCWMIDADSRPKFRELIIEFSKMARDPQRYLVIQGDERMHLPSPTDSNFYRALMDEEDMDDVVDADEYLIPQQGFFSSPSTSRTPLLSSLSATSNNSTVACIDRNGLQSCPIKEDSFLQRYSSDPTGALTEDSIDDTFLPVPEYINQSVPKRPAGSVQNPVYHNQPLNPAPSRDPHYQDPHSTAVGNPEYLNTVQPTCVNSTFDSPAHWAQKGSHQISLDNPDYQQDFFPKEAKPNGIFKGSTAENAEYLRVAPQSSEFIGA

Consider `C[C@H]1C2[C@H](Cc3ccccc3)NC(=O)[C@]23C(=O)NCC(=O)N2CCC[C@H]2C(=O)NC/C=C\C/C=C/C3[C@@H]2O[C@]12C` (stereo not given in full), for which the composite z-score in [1] is -0.115; in assay [5], -0.691; in assay [7] it was -0.161; in assay [8], -0.102; in [9], 0.105; in [10], -0.0531. Moreover, the composite z-score was 1 in assay [11]; -0.22 in [12]; -0.6 in assay [13]; 0.269 in assay [15]; -0.0567 in [16]; 0.136 in assay [17]. For the same compound, the composite z-score in assay [18] was 0.201; in [19] it was 0.376; in assay [20] it was 1.43. The z-score was -0.479 (inactive) in assay [2]; -0.186 (inactive) in assay [3]; -0.406 (inactive) in assay [4]; 0.924 (inactive) in assay [6]; 0.0829 (inactive) in assay [14].
Regarding `CN(C)C(=O)[C@@]1(CCS(=O)(=O)c2ccccc2)N=C(c2ccc(OCCCO)cc2)O[C@H]1c1ccccc1N=[N+]=[N-]`, the composite z-score in assay [1] was 1.55; in assay [5], 3.1; in assay [7], 0.0554; in [8], 0.987; in assay [9], 1.11; in [10], -0.0168. Also, the composite z-score was 1.44 in assay [11]; 0.466 in assay [12]; 0.817 in assay [13]; 1.36 in assay [15]; 1.29 in [16]; 0.193 in [17]. The composite z-score was 1.03 in [18], -0.0735 in [19] and 0.786 in [20]. Moreover, the z-score in assay [2] was -1.01 (inactive); in [3], -0.173 (inactive); in assay [4], 0.914 (inactive); in assay [6], 0.635 (inactive); in assay [14], -0.445 (inactive).
On to `CC(C)C[C@H]1NC(=O)[C@H](Cc2ccccc2)NC(=O)[C@@]23C(=O)N[C@@H](Cc4ccccc4)C2[C@H](C)[C@@]2(C)O[C@H]2C3/C=C/C/C=C\CNC1=O` (stereo not given in full), for which the composite z-score was 1.21 in assay [1]; 1.46 in assay [5]; -0.123 in [7]; 0.426 in [8]; 0.852 in assay [9]; -0.0968 in assay [10]. The composite z-score was 1.19 in assay [11]; 0.0099 in assay [12]; -0.4 in assay [13]; 0.916 in [15]; 0.979 in [16]; 0.121 in assay [17]. Moreover, the composite z-score in [18] amounted to 0.676; in [19] it was 0.726; in assay [20] it was 1.12. Further, the z-score in assay [2] is -1.12 (inactive); in assay [3] it was -0.667 (inactive); in assay [4], -0.302 (inactive); in assay [6], -1.03 (inactive); in [14], -0.514 (inactive).
As to `CC(C)C[C@@H]1NC(=O)[C@H]2C[C@@H](C(=O)NCCCCCNC(=O)CS)[C@@H](c3ccc(O)cc3)N2C1=O`, the composite z-score was 1.54 in assay [1]; 2.11 in assay [5]; -0.077 in [7]; 0.528 in [8]; 0.634 in assay [9]; -0.0007 in assay [10]. Besides, the composite z-score was 1.56 in assay [11]; -0.0363 in assay [12]; 0.203 in [13]; 1.08 in assay [15]; 1.33 in assay [16]; 0.521 in [17]. For the same compound, the figures for the composite z-score in assay [18], in assay [19] and in assay [20] were 0.848, 1.01 and 0.0563, respectively. Further, the z-score is 0.553 (inactive) in assay [2]; -0.12 (inactive) in [3]; 0.871 (inactive) in assay [4]; 0.488 (inactive) in [6]; 0.0983 (inactive) in [14].
In the case of `C=CCOC(=O)[C@H]1[C@@H]2C(=O)O[C@@H](c3ccccc3)[C@@H](c3ccccc3)N2[C@@H](c2ccc(OCCOC(=O)[C@@H]3C[C@@H]4C(=O)N[C@@H](Cc5ccccc5)C(=O)N4[C@@H]3c3ccc(O)cc3)cc2)[C@]12C(=O)Nc1ccccc12`, the composite z-score in [1] was 1.55; in assay [5], 2.13; in assay [7], -0.151; in [8] it was 1.65; in assay [9], 0.758; in [10] it was -0.0929. In addition, the composite z-score is 1.34 in assay [11]; -0.271 in [12]; -0.25 in assay [13]; 1.18 in [15]; 1.29 in assay [16]; 0.328 in assay [17]. Further, the composite z-score in [18] was 0.953; in assay [19], 0.973; in assay [20], -0.0812. In addition, the z-score in [2] was 0.455 (inactive); in assay [3] it was -0.113 (inactive); in [4], 3.75 (inactive); in assay [6], 0.0664 (inactive); in [14] it was 0.878 (inactive).
